According to the supplement of paper PMC12669797:
Values joined by “and” are separate entries in the source; they are usually repeats but may differ in a detail not shown here. Identical values can stand only once. Counter-ions that a name gives are not always drawn. ± gives the standard deviation of the averaged measurements.

Legend:
ES2 = test: cell viability relative to DMSO control (MTS) (fraction of DMSO control); higher = more viable cells / less growth inhibition; details: 10 µM; 48 h
Procedure, shortened: (§1)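 After 24 h of growth in 96-well plates at 5000 cells per well, TOV-21G and ES2 clear cell carcinoma cells were treated for 48 h with a 367-compound […] library at 10 µM final concentration. Cell viability was measured by MTS assay and expressed relative to vehicle control wells as a fraction.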

TOV-21G = test: as above; details: 10 µM; 48 h
Procedure, shortened: as §1

Structure (SMILES)	cell viability (ES2)	cell viability (TOV-21G)
NC(=O)c1cccc2cn(-c3ccc([C@@H]4CCCNC4)cc3)nc12 [MK-4827 (Niraparib)]	0.61	0.783
CCCCCCCCCCC1=C(C)C(=O)C(OC)=C(OC)C1=O [Decylubiquinone]	1.02	0.981
C[C@]1(O)C[C@@H](c2nc(-c3ccc4ccc(-c5ccccc5)nc4c3)c3c(N)nccn32)C1	0.62	0.875
CCCCOc1cc(CC2CNC(=O)N2)ccc1OC (configuration not stated)	0.901	0.999
c1ccc2c(-c3cnn4cc(-c5ccc(N6CCNCC6)cc5)cnc34)ccnc2c1	0.267	0.344
Cc1cn(-c2cc(NC(=O)c3ccc(C)c(Nc4nccc(-c5cccnc5)n4)c3)cc(C(F)(F)F)c2)cn1 [nilotinib]	0.751	0.709
Cc1cnc(-c2cnc(NCCNc3ccc(C#N)cn3)nc2-c2ccc(Cl)cc2Cl)[nH]1	1.05	0.888
C/C=C/C/C=C/CCC(=O)[C@H]1O[C@H]1C(N)=O [Cerulenin]	1.4	1.03
Cc1ccc(NC(=O)c2cccc(N(C)C)c2)cc1NC(=O)c1ccc(O)cc1	0.951	0.888
O=C(NCCCCCCNC(=O)ON=C1CCCCC1)ON=C1CCCCC1	1.3	0.996
CN(Cc1cnc2nc(N)nc(N)c2n1)c1ccc(C(=O)N[C@@H](CCC(=O)O)C(=O)O)cc1 [Methotrexate]	1.16	0.872
CSCC[C@H](NC(=O)c1ccc(NC[C@@H](N)CS)cc1-c1ccccc1)C(=O)O	1.55	1
CCCC[C@@H](C)/C=C(C)/C=C(\C)C(=O)NC1=C[C@@](O)(/C=C/C=C/C=C/C(=O)NC2=C(O)CCC2=O)[C@@H]2O[C@@H]2C1=O [Manumycin A]	1.06	1.61
Cc1nc2c(O)cccc2c(=O)[nH]1	1.04	0.856
CC(C)C[C@@H](C=O)NC(=O)[C@H](CC(C)C)NC(=O)[C@H](CC(C)C)NC(=O)OCc1ccccc1	0.298	0.255
CS(=O)(=O)c1ccc(C(=O)Nc2ccc(Cl)c(-c3ccccn3)c2)c(Cl)c1 [Vismodegib]	0.967	0.897
CC(C)C[C@H](NC(=O)[C@H](Cc1ccccc1)NC(=O)c1cnccn1)B(O)O [bortezomib]	0.302	0.432
COc1cc2ncc(-c3ccccc3)nc2cc1OC	0.862 ± 0.058	0.955 ± 0.13
COC(=O)C1=C(C)NC(C)=C(C(=O)OC)C1c1ccccc1[N+](=O)[O-] [Nifedipine]	0.911	0.741
N#C/C(=C\c1ccc2oc(=O)[nH]c2c1)C(=O)c1ccc(O)c(O)c1	0.972	1.13
O=[N+]([O-])c1ccc(-c2nc(-c3ccc(F)cc3)c(-c3ccncc3)[nH]2)cc1	0.835	0.976
CC(C)[C@H](CO)Nc1nc(Nc2cccc(Cl)c2)c2ncn(C(C)C)c2n1 [purvalanol A]	0.657	0.607
Cc1cc(N)c2ccccc2[n+]1CCCCCCCCCC[n+]1c(C)cc(N)c2ccccc21 [Dequalinium]	0.383	0.42

Structure (SMILES)	cell viability (ES2)	cell viability (TOV-21G)
C#Cc1cccc(Nc2ncnc3cc(OCCOC)c(OCCOC)cc23)c1 [erlotinib]	0.7	0.487
Cc1cccc(-c2nn3c(c2-c2ccnc4ccc(C(N)=O)cc24)CCC3)n1	0.988	1.02
O=C(Nc1ccc([N+](=O)[O-])cc1O)Nc1ccccc1Br	0.469	0.605
CNC(=O)[C@H](Cc1c[nH]c2ccccc12)NC(=O)[C@@H](CC(=O)NO)CC(C)C	1.02	0.959
CCCCN1C(=O)C2Cc3c([nH]c4ccccc34)C(c3cccc(O)c3)N2C1=O (configuration not stated)	0.368	0.46
COc1cc([C@@H]2c3cc4c(cc3[C@@H](O[C@@H]3O[C@@H]5CO[C@@H](C)O[C@H]5[C@H](O)[C@H]3O)[C@H]3COC(=O)[C@H]23)OCO4)cc(OC)c1O [Etoposide (VP-16)]	0.655	0.658
Ic1cccc(CSc2nnc(-c3ccncc3)o2)c1 [GSK-3 inhibitor II]	1.09	1.19
COC(=O)[C@H](CC(C)C)NC(=O)c1ccc(NC[C@@H](N)CS)cc1-c1ccccc1	1.09	0.633
CC(C)(C)c1nc2c3cc[nH]c(=O)c3c3cc(F)ccc3c2[nH]1 [JAK Inhibitor I]	0.561	0.662
CCN(CC)CCNC(=O)c1c(C)[nH]c(/C=C2\C(=O)Nc3ccc(F)cc32)c1C [sunitinib malate]	0.439	0.555
COc1ccc(CCN(C)CCCC(C#N)(c2ccc(OC)c(OC)c2)C(C)C)cc1OC (configuration not stated) [Verapamil]	0.953	1.12
CC(=N)NCc1cccc(CN)c1	1.15	0.992
O=C(Nc1cccc(NC(=O)c2cccc(O)c2O)c1)c1cccc(O)c1O	0.614	0.302
O=C1Nc2ccc(I)cc2/C1=C\c1cc(Br)c(O)c(Br)c1 [RAF1 kinase inhibitor I]	1.1	1.03
C=CCc1cccc(/C=N/NC(=O)CN2CCN(Cc3ccccc3)CC2)c1O	0.787	0.821
CC[C@]1(O)C[C@@H]2CN(CCc3c([nH]c4ccccc34)[C@@](C(=O)OC)(c3cc4c(cc3OC)N(C)[C@H]3[C@@](O)(C(=O)OC)[C@H](OC(C)=O)[C@]5(CC)C=CCN6CC[C@]43[C@@H]65)C2)C1 [Vinblastine sulfate]	0.52	0.427
O=C(O)c1ccccc1Nc1ccccc1 [N-phenylanthranilic acid]	1.02	0.995
Cc1cc(C=C2C(=O)C=CC2=O)cc(C)c1O	0.801	1.21
COC(=O)C[C@H](NC(=O)[C@H](C)NC(=O)[C@@H](NC(=O)OCc1ccccc1)C(C)C)C(=O)CF	1.42	1.16
COC(=O)CNC(=O)C(=O)OC [Dimethyloxalylglycine]	1.23	0.917
C[C@@H](N)[C@H]1CC[C@H](C(=O)Nc2ccncc2)CC1	1.09 and 0.911	0.922 and 0.973
CCN(CC)CCNC(=O)c1c(C)[nH]c(/C=C2\C(=O)Nc3ccc(Cl)cc32)c1C	0.254	0.222
C[C@]1(c2nc3c(C(N)=O)cccc3[nH]2)CCCN1 [ABT-888 (Veliparib)]	0.897	0.892
